Assay outcomes: PubChem BioAssay, National Center for Advancing Translational Sciences (NCATS)
NPC1 promoter act = activates the NPC1 promoter; 2.4% of 320,000 active; AID 485313; Potency, µM (doses to about 9.22 µM), inactives show at the highest dose activation, actives largely listed as activators; Huh7 NPC1 promoter luciferase reporter, 24 h; also: % of control where 0% means no effect; nearly all actives have a fitted effect of over 60% in size
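Quantitative HTS used a cell-based reporter: Huh7 cells stably bearing the NPC1 promoter upstream of luciferase were treated with compounds for 24 h, and promoter activation was read as luminescence.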
Rab9 prom act = activates the Rab9 promoter | Huh7 Rab9 promoter-luciferase reporter, luminescence, 24 h | Potency, µM (titrated, usually from 9.22 µM), without a hit: at the highest dose activation, negative = inhibition, hits mostly activators | 2.8% of 320,000 active; also: % of control where 0% means no effect; nearly all actives have a fitted effect of over 60% in size
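Huh7 reporter line, Rab9 promoter upstream of luciferase. Compound exposure 24 h at 37 °C in reduced-serum medium with 10% FBS. Read-out: luminescence.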
Luc counter = blocks Kinase-Glo luciferase, a counter-screen artifact; Q27757; Kinase-Glo luciferase, ATP luminescence, 8 min; Potency, µM (top dose mostly 38.3 µM), without a hit: at the top dose activity change, negative = inhibition, actives largely listed as inhibitors; 0.28% of 200,000 active; AID 1379; also: % is scaled to controls: 0 for no effect and ±100 for the full control effect; nearly all actives have a fitted effect of over 60% in size
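Compounds were added to a substrate mix at pH 7.2 (50 mM imidazole, 10 uM ATP, within the enzyme's linear range), followed by Kinase-Glo detection reagent; luminescence was measured after 8 minutes at ambient temperature.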
FLuc modulator = firefly luciferase modulation, counter-screen for miR-21 project | P08659 | purified FLuc, Km substrates, luminescence inhibition | Potency, µM (highest dose often 57.5 µM), for inactives: at the top dose activity change, negative = inhibition, actives largely listed as inhibitors | 6.9% of 360,000 active;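 also: plate controls were vehicle for no effect and reference inhibitor for full effect; nearly all actives have a fitted effect of over 55% in size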
Target sequence (P08659 whole entry, looked up): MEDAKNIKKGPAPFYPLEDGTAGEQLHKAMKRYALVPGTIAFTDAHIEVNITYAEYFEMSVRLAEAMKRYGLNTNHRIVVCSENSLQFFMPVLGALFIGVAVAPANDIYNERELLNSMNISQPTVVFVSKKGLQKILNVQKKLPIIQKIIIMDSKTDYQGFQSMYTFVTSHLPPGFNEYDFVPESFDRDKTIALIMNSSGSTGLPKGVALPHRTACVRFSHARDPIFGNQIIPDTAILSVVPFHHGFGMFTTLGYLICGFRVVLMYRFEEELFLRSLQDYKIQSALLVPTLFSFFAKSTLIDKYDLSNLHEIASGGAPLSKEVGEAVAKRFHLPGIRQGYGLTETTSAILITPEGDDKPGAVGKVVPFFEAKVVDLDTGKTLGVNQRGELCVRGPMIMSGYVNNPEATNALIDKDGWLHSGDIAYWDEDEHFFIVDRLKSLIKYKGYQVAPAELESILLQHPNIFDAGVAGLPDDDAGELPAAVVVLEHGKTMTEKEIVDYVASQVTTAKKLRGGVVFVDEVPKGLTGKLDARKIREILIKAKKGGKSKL
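Purified P. pyralis luciferase, 10 nM final, with Km-level 10 uM D-luciferin and 10 uM ATP in 50 mM Tris acetate pH 7.5, 10 mM Mg acetate, 0.01% Tween-20, 0.05% BSA; 6-point qHTS titration about 60 µM downward; luminescence read.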
SMN2 splice enh = SMN2 splice variant enhancement. HEK293 SMN2-luciferase splicing reporter, luminescence, 30-36 h. Potency, µM (titrated, usually from 46.1 µM), without a hit: at the highest dose activity change, positive = activation, most hits filed as activators. 2.8% of 210,000 active; also: % of control where 0% means no effect; nearly all actives have a fitted effect of over 55% in size
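qHTS luciferase splicing reporter: luminescence rises when SMN2 exon 7 is included in transfected HEK293 cells. Compound exposure lasted 30-36 h at 37C, with 4.5 mM final sodium butyrate as control, followed by a ONE-Glo read.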
ELG1 genotoxic = inducers of genotoxicity in HEK293T ELG1-luciferase cells; HEK293T ELG1-luciferase reporter, luminescence, 16 h; Potency, µM (doses to about 46 µM), for the others: top-dose activity change, positive = activation, hits mostly activators; 1.3% of 330,000 active; AID 504466; also: % of control where 0% means no effect; nearly all actives have a fitted effect of over 60% in size
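Reporter readout depends on ELG1 protein level, which increases with genetic stress. After 16 hr compound exposure at 37 °C, luciferase activity was quantified using ONE-Glo.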
Active calls of the source: *; ? = inconclusive; · = no result shown; [ ] = remark or other dose. Most compounds without a hit are left out; they make up all but 7.5% or so of the library. Calls follow the shape of the dose curve; as a rule, active = well fitted curve in the direction sought with a large enough effect; inconclusive = small, poorly fitted or top-dose-only effect, or another doubt; inactive = no such curve, though single readings can be large; an effect the other way counts as inactive or inconclusive. Potency is read from the fitted curve at half-maximal effect.

SMILES	NPC1 promoter act	Rab9 prom act	Luc counter	FLuc modulator	SMN2 splice enh	ELG1 genotoxic
COc1ccc2c(c1)OC1(O)COc3cc(OC)c(OC)cc3C1=C2 (stereo unspecified)	·	·	-2%	·	-19%	·
Cc1ccc(S(=O)(=O)N[C@H](C(=O)OCC(=O)NC(=O)C2CCCCC2)C(C)C)cc1	·	·	·	·	·	1%
COC(=O)COc1ccc(C(C2C(=O)CC(C)(C)CC2=O)C2C(=O)CC(C)(C)CC2=O)cc1	4%	5%	·	-2%	·	3%
Cc1ccc(S(=O)(=O)NC(CC(C)C)C(=O)NCC(c2ccco2)N2CCCCC2)cc1 (stereo unspecified)	0%	1%	·	19µM*	·	?
O=C1C2C3C=CC(C3)C2C(=O)N1c1ccncc1 (stereo unspecified)	3%	-2%	-3%	2%	-7%	0%
Cc1ccc(C(=O)NCCc2cccs2)cc1	0.32µM*	0.1µM*	-15%	0.85µM*	0.5µM*	?
CCC1CCC(C(=O)NC(C(=O)NCCN2CCOCC2)C(C)C)CC1 (stereo unspecified)	-1%	-2%	·	-2%	·	2%
CC(=O)N1CCc2cc(N=NC3=C(O)CCCC3=O)ccc21	?	3.5µM*	-13%	15µM*	171%	?
Cc1cc(Cl)c2oc(C(=O)N3CCCCC3CCN3CCCC3=O)c(C)c2c1 (stereo unspecified)	-3%	3%	·	-12%	·	15%
O=C(O)c1ccc(-c2ccc(-c3ccccc3)cc2)o1	·	·	1%[39.9 µM]	·	·	·
CC(C)NC(=O)C1CCC(Cn2c(=O)c3sccc3n(CC(=O)N3CCCC3)c2=O)CC1 (stereo unspecified)	·	·	·	3%	·	·
CC(C)C(=O)Nc1ccc2nn(-c3ccccc3)nc2c1	0.22µM*	0.14µM*	-1%	0.67µM*	7.9µM*	1.2µM*
CCC(Sc1nncn1C)C(=O)Nc1nnc(-c2ccccc2Cl)s1 (stereo unspecified)	16%	3%	0%	-20%	22%	?
NC(=O)N/N=C/c1c(Sc2nnnn2-c2ccccc2)nc2ccccn2c1=O	-16%	-16%	·	-2%	·	-15%
Cc1cccc(C(=O)NC(=S)Nc2ccccc2C(F)(F)F)c1	17%	12%	-2%	-19%	2%	-1%
CCCCN(C(=O)CSCC(=O)Nc1ccc(OC)cc1)c1c(N)n(Cc2ccccc2)c(=O)[nH]c1=O	-3%	-5%	·	-6%	·	2%
c1ccc(-c2noc(CCC3CCCC3)n2)cc1	14%	?	1%	11µM*	19%	?
COc1ccc(CCNC(=O)Cc2c(C)c3cc4c(C)coc4cc3oc2=O)cc1OC	·	·	·	-1%	8%	·
Cc1cc(O)c(C2=Nc3ccccc3SC(c3ccc(Cl)cc3)C2)c(=O)o1 (stereo unspecified)	-3%	3%	-5%	4.8µM*	-60%	7.3µM*
COc1cccc(NC(=O)c2ccc3snnc3c2)c1	?	?	-12%	19µM*	?	16%
Cc1nn(-c2ccccc2)c(OC(=O)c2ccc(F)cc2)c1S(=O)(=O)c1ccccc1	·	·	·	?	3%	·
CC(C)c1ccc(-c2noc(SCC(=O)N3CCCCC3)n2)cc1	·	·	·	2.4µM*	·	·
CC(=O)Nc1ccccc1C(=O)C(=O)O	2%	0%	1%	-2%	4%	1%
CCOc1ccc(-c2nc(-c3ccccc3C)no2)cc1	0.63µM*	0.45µM*	?	1.1µM*	1.6µM*	0.73µM*
Cc1[nH]n(-c2ccccc2)c(=O)c1N=Nc1ccc(C(N)=O)cc1	0%	0%	·	?	·	0%
SMILES	NPC1 promoter act	Rab9 prom act	Luc counter	FLuc modulator	SMN2 splice enh	ELG1 genotoxic
O=C(Nc1ccc(S(=O)(=O)N2CCCCCC2)cc1)c1ccco1	21%	?	-2%	?	?	?
N#C/C(=C\c1c[nH]c2ccccc12)C(=O)NCC1CCCO1 (stereo unspecified)	18%	29%	-1%	17µM*	·	?
CC(C)OC(=O)c1ccc(NC(=S)NC(=O)c2cncc(Br)c2)cc1	-1%	-5%	·	-11%	·	0%
COC(=O)N/N=C/c1ccccc1OCc1ccccc1	-2%	-5%	-2%	-2%	10%	9%
CN(Cc1ccccc1)c1nnc(NC(=O)Nc2cccc(Br)c2)s1	·	·	·	-13%	·	·
CC(C)c1ccc(OCc2ccc(C(=O)O)o2)cc1	?	?	·	0.43µM*	·	?
O=C(Nc1ccc(OCC(=O)N2CCC(Cc3ccccc3)CC2)cc1)c1ccco1	2%	-6%	1%	27µM*	-12%	-1%
COc1ccc(CNc2ccc(Br)cc2)cc1	?	?	1%	24µM*	-1%	?
CC(=O)c1sc(NC(=O)C2COc3ccccc3O2)nc1C (stereo unspecified)	0.45µM*	0.35µM*	-4%	1.9µM*	3.2µM*	?
COc1cc(/C=C/C(=O)c2ccc(NS(=O)(=O)c3ccc(C)cc3)cc2)cc(OC)c1O	-4%	-5%	-2%	-3%	-100%	-9%
Cc1c(NS(=O)(=O)c2cc(C(=O)NC(C)c3ccccc3)ccc2Cl)c(=O)n(-c2ccccc2)n1C (stereo unspecified)	2%	2%	·	0%	·	0%
COc1ccccc1/C=N/NC(=O)c1cccc2ccccc12	-1%	-3%	·	-2%	·	-2%
CC(C)(C)OC(=O)COc1ccc(/C=N/NC(=O)CN2CCCCC2)cc1	1.6µM*	1.1µM*	·	2%	·	?
N=c1oc2ccc(Cl)cc2cc1C(=O)Nc1ccc(F)cc1	3.5µM*	3.5µM*	·	?	·	?
C=CCn1c(SCc2c(C)noc2C)nc2ccccc2c1=O	-22%	-18%	-1%	1%	-18%	10µM*
COC(=O)Cn1nnc2c(cnn2-c2ccccc2)c1=O	-2%	19%	-3%	-7%	·	8%
COC(=O)c1cc(-c2ccc(C)o2)nc2ccccc12	4%	1%	-1%	11µM*	4%	0%
C=CCc1ccc(OCCCCN2CC(C)OC(C)C2)c(OC)c1 (stereo unspecified)	1%	9%	-2%	-3%	-17%	-1%
NC(=O)[C@H]1CC2(CC(c3cccc(NC(=O)COc4ccc(Cl)cc4)c3)=NO2)CN1C(=O)c1ccc(Cl)cc1 (stereo partly specified)	0%	-5%	·	7.6µM*	·	-17%
